Assay results as given in PubChem BioAssay.
Unmarked numbers belong to inactive results. A call without a number means that no potency is given here. For some of these results: Potency and affinity values are given separately. Activity calls are given as the source filed them. Unless noted, the rule behind the calls is not given here.

Legend:
[1] = antimalarial activity against Dd2 strain (AID 2302;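 active = growth inhibition above 50% at the single 2 µM test dose, taken to imply half-maximal potency below 2 µM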); conditions: P. falciparum Dd2 in RBCs, LDH growth readout, 72 h; at 2 µM; hits give high values
[2] = human hepatoma cell viability loss – ATP luminescence, cytotoxicity control for P. falciparum antimalarial project, primary screen (AID 2303;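 active = inhibition above 50%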); conditions: HepG2 viability, 24-48 h, at 10 µM, hits give high values
[3] = molecular target: L-lactate dehydrogenase (Plasmodium falciparum (isolate CDC / Honduras)) (UniProt Q27743); test: PfLDH activity inhibition – cell lysate, 3D7 strain, counter-screen for P. falciparum growth inhibition project (AID 2304); conditions: P. falciparum 3D7 crude extract, LDH APAD/NBT absorbance; at 2 µM; hits give high values
Chain of L-lactate dehydrogenase (Plasmodium falciparum (isolate CDC / Honduras)) (Q27743 whole entry, looked up): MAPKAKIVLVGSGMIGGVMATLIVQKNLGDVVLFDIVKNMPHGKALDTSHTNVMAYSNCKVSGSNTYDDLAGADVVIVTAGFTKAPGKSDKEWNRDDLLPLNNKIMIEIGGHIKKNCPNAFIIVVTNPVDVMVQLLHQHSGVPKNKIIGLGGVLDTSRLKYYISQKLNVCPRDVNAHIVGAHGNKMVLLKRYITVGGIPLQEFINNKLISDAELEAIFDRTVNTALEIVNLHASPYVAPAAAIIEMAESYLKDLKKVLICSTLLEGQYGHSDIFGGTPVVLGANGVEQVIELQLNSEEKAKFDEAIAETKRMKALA

[4] = inhibition of 3D7 malaria parasite growth – strain 3D7 (AID 2306); conditions: P. falciparum 3D7 erythrocytic growth, LDH absorbance, 72 h; at 2 µM; hits give high values
[5] = molecular target: Calcium-dependent protein kinase 1 (Plasmodium falciparum (isolate 3D7)) (UniProt P62344); test: PfCDPK1 kinase inhibitors, biochemical, TCAMS library (AID 1159585; cut-off not given, nearly all actives have IC50 up to about 0.98 µM;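 note: inhibitors leave more ATP so luminescence rises with inhibition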); conditions: recombinant PfCDPK1, Kinase-Glo ATP depletion luminescence
Chain of Calcium-dependent protein kinase 1 (Plasmodium falciparum (isolate 3D7)) (P62344 whole entry, looked up): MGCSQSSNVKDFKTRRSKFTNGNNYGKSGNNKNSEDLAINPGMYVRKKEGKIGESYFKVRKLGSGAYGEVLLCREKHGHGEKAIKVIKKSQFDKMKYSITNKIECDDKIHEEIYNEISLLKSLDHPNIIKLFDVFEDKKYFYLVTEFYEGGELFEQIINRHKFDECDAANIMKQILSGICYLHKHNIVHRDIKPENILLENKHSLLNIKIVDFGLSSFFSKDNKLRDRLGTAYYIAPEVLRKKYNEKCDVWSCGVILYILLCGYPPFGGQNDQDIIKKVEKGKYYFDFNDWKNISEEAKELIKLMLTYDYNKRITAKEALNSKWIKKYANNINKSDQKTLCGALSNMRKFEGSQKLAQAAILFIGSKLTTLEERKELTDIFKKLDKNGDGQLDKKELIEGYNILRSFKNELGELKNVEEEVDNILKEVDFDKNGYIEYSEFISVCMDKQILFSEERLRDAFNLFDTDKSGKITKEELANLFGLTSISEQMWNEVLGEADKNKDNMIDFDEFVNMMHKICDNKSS

[6] = molecular target: Plasmodium falciparum protein kinase 6 (PK6, PF3D7_1337100) (UniProt Q8IDW1); test: PfPK6 kinase inhibitors, biochemical, TCAMS library (AID 1159586); conditions: recombinant PfPK6, Kinase-Glo ATP depletion luminescence
Chain of Plasmodium falciparum protein kinase 6 (PK6, PF3D7_1337100) (Q8IDW1 1-305): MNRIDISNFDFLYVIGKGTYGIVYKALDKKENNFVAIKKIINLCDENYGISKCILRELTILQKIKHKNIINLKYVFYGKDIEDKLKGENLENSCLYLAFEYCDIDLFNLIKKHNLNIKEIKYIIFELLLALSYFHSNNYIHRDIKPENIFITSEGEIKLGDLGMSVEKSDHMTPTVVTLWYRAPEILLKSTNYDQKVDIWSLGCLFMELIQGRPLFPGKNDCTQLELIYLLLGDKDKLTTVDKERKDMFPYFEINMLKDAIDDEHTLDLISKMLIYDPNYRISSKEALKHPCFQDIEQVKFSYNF

[7] = molecular target: Protein kinase 7 (PK7), Plasmodium falciparum 3D7 (PF3D7_0213400) (UniProt Q7YTF7); test: inhibition of Plasmodium PK7 catalytic activity – biochemical, TCAMS antimalarial set, Kinase-Glo luminescence (AID 1159587); conditions: recombinant PfPK7, Kinase-Glo ATP depletion luminescence
Chain of Protein kinase 7 (PK7), Plasmodium falciparum 3D7 (PF3D7_0213400) (Q7YTF7 1-343): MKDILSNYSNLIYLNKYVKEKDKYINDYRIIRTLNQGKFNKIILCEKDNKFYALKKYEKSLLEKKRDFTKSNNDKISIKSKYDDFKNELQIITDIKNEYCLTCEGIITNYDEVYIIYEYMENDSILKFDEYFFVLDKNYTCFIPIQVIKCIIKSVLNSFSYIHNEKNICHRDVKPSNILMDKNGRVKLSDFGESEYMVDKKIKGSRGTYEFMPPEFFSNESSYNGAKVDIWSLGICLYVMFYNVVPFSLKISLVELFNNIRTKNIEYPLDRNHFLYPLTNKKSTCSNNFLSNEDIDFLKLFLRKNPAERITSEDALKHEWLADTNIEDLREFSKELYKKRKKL

[8] = molecular target: Calcium-dependent protein kinase 4 (Plasmodium falciparum (isolate 3D7)) (UniProt Q8IBS5); test: PfCDPK4 kinase inhibitors, biochemical, TCAMS library (AID 1159588; cut-off not given, nearly all actives have IC50 up to about 0.91 µM); conditions: recombinant PfCDPK4, Kinase-Glo ATP depletion luminescence
Chain of Calcium-dependent protein kinase 4 (Plasmodium falciparum (isolate 3D7)) (Q8IBS5 whole entry, looked up): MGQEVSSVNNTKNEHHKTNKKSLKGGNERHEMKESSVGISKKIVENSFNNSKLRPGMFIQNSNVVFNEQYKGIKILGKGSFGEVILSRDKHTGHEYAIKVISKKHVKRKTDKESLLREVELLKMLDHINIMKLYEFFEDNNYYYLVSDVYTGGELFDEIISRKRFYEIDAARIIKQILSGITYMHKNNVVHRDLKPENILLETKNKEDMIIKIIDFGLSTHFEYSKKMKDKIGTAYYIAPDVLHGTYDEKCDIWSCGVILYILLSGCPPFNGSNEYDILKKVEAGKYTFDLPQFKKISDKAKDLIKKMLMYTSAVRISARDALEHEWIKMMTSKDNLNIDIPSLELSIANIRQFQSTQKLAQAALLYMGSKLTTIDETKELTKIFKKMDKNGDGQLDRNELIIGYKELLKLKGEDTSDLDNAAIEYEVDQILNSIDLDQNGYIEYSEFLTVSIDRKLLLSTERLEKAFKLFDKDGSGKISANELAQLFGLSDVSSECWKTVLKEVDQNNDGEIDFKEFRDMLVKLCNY

Structure (SMILES) | growth inhibition [1] | inhibition [2] | inhibition [3] [%] | growth inhibition [4] | outcome [5] | outcome [6] | outcome [7] | outcome [8]
C[C@H](Cc1ccc(OCCCOc2ccc(C[C@@H](C)NC[C@H](O)c3cccc(Cl)c3)cc2)cc1)NC[C@H](O)c1cccc(Cl)c1 | 92% (active) | 99% (active) | 0 | 99% (active) | inactive | inactive | inactive | inactive
Cc1ccc2ncc(Cl)c(CCN3CCC(NCc4ccc5c(n4)NC(=O)CS5)CC3)c2n1 | 12% | 13% | -3 | 90% (active) | inactive | inactive | inactive | inactive
Clc1ccccc1CNc1noc(-c2sccc2Br)n1 | 93% (active) | 0% | -7 | 97% (active) | inactive | inactive | inactive | inactive
O=C(Nc1ccc(Br)cc1)N(CCN1CCOCC1)CC(O)COCc1ccc(F)cc1 (stereo not drawn) | 3% | 5% | -1 | 90% (active) | inactive | inactive | inactive | inactive
COc1ccc(NC(=O)C2c3ccccc3C(=O)N(C3CCCC3)C2c2cccs2)cc1 (stereo not drawn) | 75% (active) | 0% | -1 | 93% (active) | inactive | inactive | inactive | inactive
CN1CCC(NCc2cccc(-c3ccc(S(=O)(=O)NCCN4CCCC4)s3)c2)CC1 | 1% | 10% | -5 | 91% (active) | inactive | inactive | inactive | inactive
C#CCN(Cc1ccc2nc(N)[nH]c(=O)c2c1)c1ccc(C(=O)N[C@@H](CCC(=O)O)C(=O)O)cc1 | 96% (active) | 45% | 3 | 95% (active) | inactive | inactive | inactive | inactive
COc1ccccc1NC(=S)N/N=C/c1ccc(O)cc1O | 80% (active) | 35% | -5 | 89% (active) | inactive | inactive | inactive | inactive
CCCCCCCC1CC(CC(=O)Nc2ccnc3ccc(OC)cc23)CN1C(=O)OC(C)(C)C (stereo not drawn) | 34% | 1% | 3 | 100% (active) | inactive | inactive | inactive | inactive
O=C(Nc1ccc2ccccc2c1)N(CCCn1ccnc1)Cc1csc(-c2ccc(CNCc3ccccc3)cc2)n1 | 53% (active) | 10% | 0 | 99% (active) | inactive | inactive | inactive | inactive
COc1ccc2ncc(F)c(CCN3CCC(NCc4cc(Br)c5c(c4)OCCO5)CC3)c2n1 | 94% (active) | 26% | -2 | 100% (active) | inactive | inactive | inactive | inactive
Cc1cc(-c2ccc3c(c2)CCN(CCC2CCC(NC(=O)/C=C/c4ccccc4F)CC2)CC3)on1 (stereo not drawn) | 13% | 26% | -4 | 94% (active) | inactive | inactive | inactive | inactive
COc1ccc2nc(NC3=NC(c4ccccn4)(c4ccccn4)C(=O)N3C)[nH]c2c1 | 98% (active) | 65% (active) | 1 | 99% (active) | inactive | inactive | inactive | inactive
COc1ccc2nccc([C@@H](O)CN3CCC(NCc4nc5c(F)cc(F)cc5[nH]4)CC3)c2c1 | 64% (active) | 19% | 0 | 99% (active) | inactive | inactive | inactive | inactive
Cc1cc(NC(=O)Nc2ccc(C(C)C)cc2)c2ccccc2n1 | 16% | 7% | -1 | 99% (active) | inactive | inactive | inactive | inactive
O=C(O)c1cc(OCC(O)COc2ccc(O)c(C(=O)O)c2)ccc1O | 6% | 9% | 5 | 99% (active) | inactive | inactive | inactive | inactive
O=C(/C=C/c1ccc(Cl)c(Cl)c1)NCCCCCN1CCCC(C(=O)Nc2ccc(F)c(Cl)c2)C1 (stereo not drawn) | 2% | 28% | 1 | 99% (active) | inactive | inactive | inactive | inactive
CCNc1cc(C)nc(Nc2ccc(NC(=O)c3ccc(OC)c(OC)c3)cc2)n1 | 65% (active) | 19% | 0 | 101% (active) | inactive | inactive | inactive | inactive
O=C(/C=C/c1ccc(Cl)c(Cl)c1)NCCCCN1CCCN(C(=O)Nc2ccc(Cl)c(Cl)c2)CC1 | 1% | 22% | 3 | 96% (active) | inactive | inactive | inactive | inactive
Cc1cccn2c(=O)c3cc(C(=O)NC(C)c4ccccc4)c(=N)n(CCN4CCOCC4)c3nc12 (stereo not drawn) | 5% | 6% | 4 | 101% (active) | inactive | inactive | inactive | inactive
Nc1nonc1-c1nc2c(-c3cccc(Cl)c3)nccc2n1CCCNC(=O)Cc1ccc(Cl)cc1 | 92% (active) | -4% | -2 | 94% (active) | inactive | inactive | inactive | inactive

Structure (SMILES) | growth inhibition [1] | inhibition [2] | inhibition [3] [%] | growth inhibition [4] | outcome [5] | outcome [6] | outcome [7] | outcome [8]
O=C(Nc1ccc(-c2ccc(-c3nc4ccc(C(F)(F)F)cc4[nH]3)cc2)cc1)Nc1ccc(F)c(F)c1F | 100% (active) | 39% | 3 | 99% (active) | inactive | inactive | inactive | inactive
Cc1[nH]c(C)c(-c2ccc(OCc3cc(F)cc(F)c3)nc2)c(=O)c1Br | 97% (active) | 37% | -7 | 98% (active) | inactive | inactive | inactive | inactive
NS(=O)(=O)c1ccc(CNc2ccc3ncc(-c4ccc(OC(F)(F)F)cc4)n3n2)cc1 | 99% (active) | 10% | -7 | 97% (active) | inactive | inactive | inactive | inactive
Cc1c(C(=O)[C@@H]2C[C@H]2CN2CCC(N3CCCC3)CC2)sc2ccccc12 | 9% | 16% | 0 | 94% (active) | inactive | inactive | inactive | inactive
N#Cc1ccc(-c2ccc(C(=O)Nc3ccc4c(c3)CCN(C3CCC3)CC4)nc2)cn1 | 15% | 24% | -1 | 85% (active) | inactive | inactive | inactive | inactive
N#CN1CC[C@@H](OC(=O)N[C@@H]2C[C@H]2c2ccccc2)C1 | 56% (active) | -1% | -2 | 84% (active) | inactive | inactive | inactive | inactive
CCOc1ccccc1CCNC(C)Cc1ccc(C(=O)Nc2ccc(CC(C)NCCc3cccc(Cl)c3)cc2)cc1 (stereo not drawn) | 59% (active) | 100% (active) | -3 | 97% (active) | inactive | inactive | inactive | inactive
FC(F)(F)c1ccc2nc(-c3ccc(-c4ccc(CNCC5CCCO5)cc4)cc3)[nH]c2c1 (stereo not drawn) | 100% (active) | 33% | -3 | 101% (active) | inactive | inactive | inactive | inactive
CCn1c(-c2ccccc2)cc2nnc3ccccc3c21 | 87% (active) | 34% | 5 | 92% (active) | inactive | inactive | inactive | inactive
Cc1ccc(-c2nc(NC(=O)Nc3ccc(C(F)(F)F)cc3)sc2C)cc1Cl | 86% (active) | 29% | -5 | 99% (active) | inactive | inactive | inactive | inactive
O=C(Nc1ccc(Cl)cc1F)N[C@H]1CCN(CCCCCNC(=O)[C@@H]2C[C@H]2c2ccc(Cl)c(Cl)c2)C1 | -3% | 29% | 3 | 87% (active) | inactive | inactive | inactive | inactive
NC(=O)c1ccc(NCC(=O)Nc2cccc(-c3cccc(-c4nc5ccccc5[nH]4)c3)c2)cc1 | 30% | 9% | -3 | 99% (active) | inactive | inactive | inactive | inactive
COc1ccc(CNC(=O)c2cnc3c(O)cccc3c2Nc2cccc(NC(=O)c3ccc(-c4ccccc4)cc3)c2)cc1 | 83% (active) | 42% | 6 | 90% (active) | inactive | inactive | inactive | inactive
COc1cccc2cc(C(=O)N[C@@H](CC(C)C)C(=O)N[C@H](/C=N/N3C(=O)CN(Cc4ccccc4)C3=O)CCc3ccccc3)oc12 | 52% (active) | 14% | -1 | 85% (active) | inactive | inactive | inactive | inactive
Clc1ccc2c(NCc3ccccc3)ccnc2c1 | 100% (active) | 40% | 1 | 101% (active) | inactive | inactive | inactive | inactive
CCCCCCNCCOc1ccc(-c2nc(-c3ccccc3)c(-c3ccccc3)[nH]2)cc1 | 39% | 14% | -4 | 98% (active) | inactive | inactive | inactive | inactive
NC(N)=Nc1ccc(NC(=O)Nc2ccc(N=C(N)N)cc2)cc1 | 74% (active) | -5% | 1 | 85% (active) | inactive | inactive | inactive | inactive
COC1(C)Oc2ccc3cccc([N+](=O)[O-])c3c2C1=O (stereo not drawn) | -4% | 3% | -2 | 98% (active) | inactive | inactive | inactive | inactive
CCn1cnc2c(N3CCCCS3(=O)=O)cc(C(=O)N[C@@H](Cc3ccccc3)[C@H](O)CNC3CCOCC3)cc21 | 87% (active) | 7% | 6 | 99% (active) | inactive | inactive | inactive | inactive
O=C(/C=C/c1ccc(Cl)c(Cl)c1)NCCCCCCN1CCCN(C(=O)Nc2cc(Cl)cc(Cl)c2)CC1 | 2% | 26% | -3 | 98% (active) | inactive | inactive | inactive | inactive
